Experimental data as given in PubChem BioAssay (NCATS).
Inconclusive results are not listed. Calls of active or inactive are those of the source. Calls come from the whole dose curve; as a rule, active = well fitted inhibition curve with a large enough effect; inconclusive = small, poorly fitted or top-dose-only effect; inactive = flat fitted curve, though single readings scatter.

Tested on: P94_40
Experiment: qHTS profiling for inhibitors of Plasmodium falciparum proliferation (AID 504749); note: nearly all actives have a fitted effect of over 60% in size
Conditions: P. falciparum in erythrocytes, SYBR Green DNA, 72 h; series mostly up to 28.7 µM
In short: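 P. falciparum-infected erythrocytes (0.3% parasitemia, 2.5% hematocrit) incubated with compound 72 h at 37 C, 5% CO2. Parasite DNA detected by SYBR Green after lysis, overnight at room temperature; normalised to 0.29 uM artemisinin and DMSO.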
Potency is the fitted concentration of half-maximal effect.

Row | Compound | Potency
1 | Cc1nc2sccn2c(=O)c1CCN1CCC(=C(c2ccc(F)cc2)c2ccc(F)cc2)CC1 | 11.2 µM (active)
2 | CNC1(C)C2CCC(C2)C1(C)C (stereo unspecified) | inactive
3 | c1cc(CN2CCCCC2)cc(OCCCNc2nc3ccccc3s2)c1 | 10 µM (active)
4 | COc1ccc(CN(CCN(C)C)c2ccccn2)cc1 | inactive
5 | CN(C)CCN(Cc1cccs1)c1ccccn1 | 10 µM (active)
6 | CC(=O)[C@]1(O)Cc2c(O)c3c(c(O)c2[C@@H](O[C@H]2C[C@H](N)[C@H](O)[C@H](C)O2)C1)C(=O)c1ccccc1C3=O | 3.16 µM (active)
7 | Brc1c(NC2=NCCN2)ccc2nccnc12 | inactive
8 | C=CCc1ccccc1OCC(O)CNC(C)C (stereo unspecified) | 12.6 µM (active)
9 | CC(C)(C)c1ccc(C(=O)CCCN2CCC(OC(c3ccccc3)c3ccccc3)CC2)cc1 | 7.94 µM (active)
10 | CCN(CC)CCNC(=O)c1cc(S(C)(=O)=O)ccc1OC | inactive
11 | CC1=C(C)C(=O)C(CCCCC#CCCCC#CCO)=C(C)C1=O | 8.91 µM (active)
12 | CCOC(=O)C1=C(C)NC(C)=C(C(=O)OC)C1c1cccc([N+](=O)[O-])c1 (stereo unspecified) | 11.2 µM (active)
13 | NC(=Nc1ccccc1)Nc1ccccc1 | inactive
14 | O=C1NCN(c2ccccc2)C12CCN(CCCC(c1ccc(F)cc1)c1ccc(F)cc1)CC2 | 5.62 µM (active)
15 | O=C1CC2(CCCC2)CC(=O)N1CCCCN1CCN(c2ncccn2)CC1 | inactive
16 | O=C(CCCN1CCC(O)(c2cccc(C(F)(F)F)c2)CC1)c1ccc(F)cc1 | 8.91 µM (active)
